Assay outcomes (PubChem BioAssay)
Only some compounds are listed: those with a hit (about 28% of all), similar ones and a draw of the others.
D1 mod: allosterically modulates the human D1 dopamine receptor. B-score at 10 µM. HEK293 D1, CRE-luciferase, dopamine EC30 potentiation; actives deviate in either direction. P21728. AID 641. 58,000 tested, 5.9% active;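 active = luminescence count or its row- and column-corrected plate score outside the 99.7% band of the plate's sample wells, on either side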
Target sequence (P21728 whole entry, looked up): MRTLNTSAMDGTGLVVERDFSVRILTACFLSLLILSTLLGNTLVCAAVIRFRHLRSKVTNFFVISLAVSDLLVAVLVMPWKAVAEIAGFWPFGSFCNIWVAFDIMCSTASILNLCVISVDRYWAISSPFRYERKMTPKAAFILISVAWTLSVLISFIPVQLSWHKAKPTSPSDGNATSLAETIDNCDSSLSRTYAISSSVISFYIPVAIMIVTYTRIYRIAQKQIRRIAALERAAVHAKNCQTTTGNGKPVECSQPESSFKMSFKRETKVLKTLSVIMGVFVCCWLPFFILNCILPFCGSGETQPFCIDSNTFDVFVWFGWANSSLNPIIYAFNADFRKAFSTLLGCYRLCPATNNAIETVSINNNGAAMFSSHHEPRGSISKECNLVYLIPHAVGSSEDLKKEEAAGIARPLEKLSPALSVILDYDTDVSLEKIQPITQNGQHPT
CYP2C9 act: increases human cytochrome P450 2C9 activity; AID 1024; recombinant CYP2C9, luciferin-H conversion, luminescence; active compounds read high; factor 1 = untreated enzyme, 0 = blocked; 96,000 tested, 1.4% active; activation factor at 5 µM;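 active = activation factor of 2 or more for CYP2C9 at a 5 µM dose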;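 also: 0 = sulfaphenazole-blocked wells and 1 = vehicle-only wells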
CYP2C19 activ: cytochrome P450 2C19 (human) activation; P33261; recombinant CYP2C19, luciferin-H EGE luminescence; active compounds read high; 0 = fully inhibited enzyme, 1 = untreated enzyme; activation factor at 5 µM; 96,000 tested, under 10 active; AID 1025;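 active = activation factor of at least 2 at 5 µM in the primary screen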;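 also: 0 = wells with 2.5 mM tranylcypromine and 1 = vehicle-only wells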
DAT uptake mod: changed human dopamine transporter uptake under cocaine IC80; LLC-PK1 hDAT cells, [14C]-dopamine uptake with cocaine IC80; actives deviate in either direction; 110,000 tested, 1.3% active; B-score at 10 µM;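 active = Z score or B-score, a plate-position-corrected score, falls beyond the plate's 99.7% confidence bounds, in either direction; inactive = both scores lie inside the 99.7% bounds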;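 also: scored against the spread of the other compound wells on the same plate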
CYP2C9 inh: inhibitors of human CYP2C9. P11712. AID 777. 96,000 tested, 20% active. CYP2C9 Supersomes, luciferin-H conversion, luminescence. inhibition, % at 5 µM;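 active = blocking of liver enzyme CYP2C9 beyond about 50% at 5 µM, limit read from the data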
CYP2C19 inhib: human CYP2C19 inhibition | 96,000 tested, 21% active | inhibition, % at 5 µM | P33261 | CYP2C19 Supersomes, luciferin-H EGE luminescence, 30 min;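 active = CYP2C19 inhibition above a set limit at 5 µM in the primary screen, cut at about 50% in these data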;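 also: plate controls were negative control wells for no effect and 2.5 mM tranylcypromine positive control for full effect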
Starred values were filed as active, the others as inactive; / = no result given.

SMILES | D1 mod | CYP2C9 act | CYP2C19 activ | DAT uptake mod | CYP2C9 inh | CYP2C19 inhib
COCCn1nnnc1C(c1ccc(OC)cc1)N1CCN(c2ccccc2F)CC1 (stereo not drawn) | 0.011 | / | / | -0.017 | / | /
COc1ccc(NC(=O)CSc2nc(C)cc(C)n2)cc1 | / | 1 | 0.1 | 0.61 | -3 | 87*
CC1=C(C(=O)OCC(C)C)C(c2ccsc2)NC(=O)N1 (stereo not drawn) | / | 0.5 | 0.3 | 0.036 | 52* | 65*
CCOC(=O)C1CCCN(c2c(N3CCc4ccccc4C3)c(=O)c2=O)C1 (stereo not drawn) | 1.4 | 0.5 | 0.7 | / | 50 | 35
Brc1ccc(-c2nc(-c3ccccn3)no2)o1 | / | 0.7 | 0.4 | 1.1 | 27 | 62*
CC(=O)Nc1ccccc1O | -0.0044 | / | / | 0.043 | / | /
CCCSc1cc(N2CCOCC2)nc(-c2ccccc2Cl)n1 | / | 0.4 | 0.9 | -0.2 | 57* | 9
CC(C)CCOP(=O)(c1ccc(N(C)C)cc1)C(O)c1ccccn1 (stereo not drawn) | -0.048 | 0.6 | 0.2 | -0.18 | 44 | 80*
O=C(NC(NNc1ccc([N+](=O)[O-])cc1)(C(F)(F)F)C(F)(F)F)c1ccccc1Cl | / | 0.5 | 0.6 | -0.23 | 53* | 45
COc1ccc(Cl)cc1Nc1nc(N)nc(C(F)(F)F)n1 | / | 0.6 | 0.6 | -0.22 | 39 | 39
CCN1CC2=C(OC(N)=C(C#N)C2c2cccs2)/C(=C/c2cccs2)C1 (stereo not drawn) | -2.7* | 0.7 | 0.8 | 0.21 | 30 | 20
COCCNC(=O)c1noc2c1CCc1cc(OC)ccc1-2 | -0.048 | 0.4 | 0.8 | -0.0018 | 59* | 20
COc1cc2c(cc1OC)C1Cc3ccc(OC)c(OC)c3C[N+]1([O-])CC2 (stereo not drawn) | / | / | / | -0.9 | / | /
CCC(=O)N1CCN=C1SCc1ccccc1 | 1 | 0.9 | 0.7 | 0.56 | 10 | 34
COc1ccc(CNC(=O)C2CCCN2C(=O)NC2CCCCC2)cc1 (stereo not drawn) | -1.3 | 0.9 | 0.9 | 0.22 | 5 | 13
CC(C)CCNC(=O)C1CC(c2cccc(F)c2)=NO1 (stereo not drawn) | / | / | / | 2.4 | / | /
Oc1ccc(-c2nnc(SCC3CCCCC3)o2)cc1 | 0.18 | 2.1* | 1 | 0.029 | -107 | 3
Cc1nnc(SCC(=O)Nc2sccc2C(N)=O)n1Cc1ccccc1 | 0.75 | 2.3* | 0.2 | -0.3 | -128 | 76*
Cc1cc(C)n(-c2nc3ccccc3nc2N2CCN(S(=O)(=O)c3ccc4ccccc4c3)CC2)n1 | / | 0.5 | 0.7 | 1.8 | 50 | 33
CCNC(=O)/C(=C/c1ccc2c(c1)OCO2)NC(=O)c1ccc(Br)cc1 | / | 0.7 | 0.7 | 2.1 | 26 | 32
Cc1nc2ncnn2c(C)c1CCC(=O)NCc1ccc2c(c1)OCO2 | -0.29 | 1 | 1 | -0.098 | 2 | -4
COc1ccc2c(c1)C(=O)[C@@H](O)[C@H](c1ccc(OC)c(Br)c1)O2 | / | / | / | -0.0096 | / | /
CCc1ccccc1NS(=O)(=O)c1ccc(SC)cc1 | 0.027 | 1 | 0.2 | 0.0052 | 0 | 81*
N#Cc1c(NC(=O)c2ccc(Cn3cc(Br)cn3)o2)sc2c1CCCCCC2 | 0.18 | 0.4 | 0.7 | -0.32 | 58* | 31
Nn1c(SCC(=O)N2CCN(S(=O)(=O)c3ccccc3)CC2)nnc1-c1cccs1 | / | 1 | 1 | 0.84 | -1 | -2
SMILES | D1 mod | CYP2C9 act | CYP2C19 activ | DAT uptake mod | CYP2C9 inh | CYP2C19 inhib
O=C(NCc1ccc2c(c1)OCO2)c1cc(-c2ccccc2Cl)on1 | / | 1.5 | 0.9 | 0.068 | -49 | 12
CCSc1nc(-c2cccs2)nc2c1c(=O)n(C)c(=O)n2C | 0.52 | / | / | / | / | /
Cc1onc(-c2c(Cl)cccc2Cl)c1C(N)=O | -0.023 | 1.2 | 1 | -0.12 | -16 | -2
CCCC(=O)C1=C(O)C(C(=O)OC)C(C)(C)CC1=NC(C)C (stereo not drawn) | / | / | / | 0.25 | / | /
COC(=O)CSc1ccc(-c2nc3ccc(C)cc3[nH]2)cn1 | / | 0.8 | 0.9 | -0.51 | 18 | 13
O=C(COc1ccc(F)cc1Br)N1CCc2ccccc21 | -0.83 | 1 | 0.8 | 1.1 | -2 | 20
O=C1c2ccccc2C(=O)N1CSc1nnnn1-c1ccccc1 | 0.23 | 2.1* | 0.2 | 0.078 | -109 | 83*
O=C(Nc1ccc2c(c1)C(=O)N(C1CCCCC1)C2=O)C1CCCO1 (stereo not drawn) | 2.7 | 0.3 | 0.6 | 1.7 | 72* | 44
CCS(=O)(=O)C(=C1NCCO1)S(=O)(=O)CC | -0.5 | 1.1 | 1.1 | -0.77 | -14 | -9
CC1(C)NC(=O)N(CCCOc2ccccc2Br)C1=O | / | 0.4 | 0.1 | -0.37 | 57* | 89*
COc1ccc(C2CC(=O)C(C=NCCN3CCN(C(C)=O)CC3)=C(O)C2)cc1OC (stereo not drawn) | 0.7 | 1.1 | 1 | / | -6 | -4
CCOc1ccc(S(=O)(=O)N2CCN(S(=O)(=O)c3ccc(OCC)cc3)C(C)C2)cc1 (stereo not drawn) | -0.24 | 0.8 | 0.8 | 0.22 | 22 | 19
Cc1onc(-c2ccccc2)c1C(=O)n1cccn1 | -0.0013 | 0.9 | 0.6 | -1.6 | 7 | 41
CCOc1ccc(OCC)c(NC(=O)c2ccc(CNc3c(N4CCOCC4)c(=O)c3=O)cc2)c1 | / | 0.7 | 0.8 | 0.88 | 26 | 21
CCn1c(NC(=O)c2cccs2)nc2ccccc21 | 0.09 | 0.9 | 0.8 | -0.28 | 6 | 19
CC1(C)CC(=O)c2sc(N3CCCCC3)nc2C1 | 0.96 | 0.7 | 0.4 | 0.39 | 26 | 58*
Cc1cccc(C)c1OCc1nnc(SCC(=O)Nc2nccs2)n1-c1ccccc1 | 0.51 | 1 | 1.1 | -0.13 | -3 | -14
COC(=O)C1=C(C)NC(=O)NC1c1cccc(OC)c1OCc1ccccc1 (stereo not drawn) | / | 0.2 | 0.8 | / | 77* | 19
CCOC(=O)C1=C(C)NC(=O)NC1c1c(C)nn(-c2ccccc2)c1Cl (stereo not drawn) | 0.3 | 0.5 | 0.7 | 1.1 | 46 | 30
O=C(NNC(=S)Nc1ccc(F)cc1)c1ccccc1OC(F)F | / | 0.4 | 0.8 | 0.6 | 58* | 16
O=C(CSc1nc2ccccc2o1)Nc1ccccc1N1CCOCC1 | / | 0.1 | 0.1 | -1.2 | 95* | 92*
COc1ccc(Cc2nnc(NC(=O)c3ccco3)s2)cc1 | / | 0.3 | 0.6 | -0.26 | 65* | 37
CC(C)N(CCNS(=O)(=O)c1ccc(Cl)cc1)C(C)C | / | 0.5 | 0.6 | 3* | 54* | 43
Cc1cc(OCC(=O)c2ccc(F)cc2)ccc1N1C(=O)CCC1=O | 0.0071 | 1 | 0.9 | -0.21 | -4 | 15
